Results published in PubChem BioAssay AID1159580 (chemical genetic matrix, 2015).
“And” between values parts separate entries of the source, which are not always exact repeats. Equal values may be shown once. Hit rate of the full screen: of about 5,500 compounds, about 2,000 (36%) were called active. Roughly 18% stayed inconclusive and do not appear here. Rule as the data show it: active = normalized growth mostly below about 0.91 (no sharp cut-off); inconclusive = no clear call, values can overlap the other calls; inactive = mostly above about 0.92. The list shows a part of the results.

Experiment: chemical genetic growth profiling, strain panel (AID 1159580);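 also: tested at 20 µM; growth read once vehicle control cultures reached saturation at 30 °C; 1 = growth at the plate median or of vehicle wells; lower values mean less growth of the strain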
Details: S. cerevisiae deletion strains, growth OD

Measured: normalized growth

NC1(C(=O)O)CC1
inactive: locus YAL013W, strain DEP1, stronger effect = lower value 1 | locus YAL021C, strain ccr4, stronger effect = lower value 1.04 | locus YAL026C, strain drs2, stronger effect = lower value 1.04 | locus YAL030W, strain snc1, stronger effect = lower value 1.02 | locus YAL040C, strain CLN3, stronger effect = lower value 0.98 | locus YBL061C, strain skt5, stronger effect = lower value 1.04 | locus YBR009C, strain hhf1, stronger effect = lower value 1.02 | locus YBR021W, strain FUR4, stronger effect = lower value 1.01 | locus YBR023C, strain chs3, stronger effect = lower value 1.03 | locus YBR171W, strain sec66, stronger effect = lower value 1.04 | locus YBR229C, strain ROT2, stronger effect = lower value 1.01 | locus YBR231C, strain swc5, stronger effect = lower value 1.02 | locus YBR279W, strain paf1, stronger effect = lower value 1.02 | locus YCL011C, strain gbp2, stronger effect = lower value 1.02 | locus YCL016C, strain dcc1, stronger effect = lower value 1.04 | locus YCL029C, strain bik1, stronger effect = lower value 1.02 | locus YCL061C, strain MRC1, stronger effect = lower value 1.02 | locus YCL069W, strain vba3, stronger effect = lower value 1.02 | locus YCR088W, strain abp1, stronger effect = lower value 1.02 | locus YDL005C, strain med2, stronger effect = lower value 1.03 | locus YDL035C, strain GPR1, stronger effect = lower value 1.03 | locus YDL040C, strain nat1, stronger effect = lower value 1.02 | locus YDL074C, strain BRE1, stronger effect = lower value 1.01 | locus YDL101C, strain DUN1, stronger effect = lower value 1.01 | locus YDL134C, strain PPH21, stronger effect = lower value 1.01 | locus YDL185W, strain tfp1, stronger effect = lower value 1.03 | locus YDL192W, strain arf1, stronger effect = lower value 1.02 | locus YDR001C, strain nth1, stronger effect = lower value 1.02 | locus YDR069C, strain doa4, stronger effect = lower value 1.04 | locus YDR101C, strain arx1, stronger effect = lower value 1 | locus YDR137W, strain rgp1, stronger effect = lower value 1.06 | locus YDR150W, strain NUM1, stronger effect = lower value 1.01 | locus YDR159W, strain sac3, stronger effect = lower value 1.02 | locus YDR162C, strain NBP2, stronger effect = lower value 1.03 | locus YDR195W, strain ref2 1.02 | locus YDR297W, strain sur2, stronger effect = lower value 1.03 | locus YDR318W, strain mcm21, stronger effect = lower value 1.03 | locus YDR334W, strain swr1, stronger effect = lower value 1.03 | locus YDR335W, strain msn5, stronger effect = lower value 1.04 | locus YDR363W, strain ESC2, stronger effect = lower value 0.986 | locus YDR388W, stronger effect = lower value 1.01 | locus YDR392W, strain spt3, stronger effect = lower value 1.05 | locus YDR502C, strain sam2, stronger effect = lower value 1.02 | locus YEL003W, strain gim4, stronger effect = lower value 1.02 | locus YEL037C, strain rad23, stronger effect = lower value 1.02 | locus YEL061C, strain CIN8 (second series), stronger effect = lower value 1.03 | locus YEL061C, strain CIN8, stronger effect = lower value 1 | locus YER002W, strain NOP16, stronger effect = lower value 0.981 | locus YER015W, strain faa2, stronger effect = lower value 1.03 | locus YER016W, strain bim1, stronger effect = lower value 1.04 | locus YER110C, stronger effect = lower value 1.03 | locus YER111C, strain swi4, stronger effect = lower value 1.01 | locus YER155C, strain BEM2 (second series), stronger effect = lower value 1.02 | locus YER155C, strain BEM2, stronger effect = lower value 0.998 | locus YER167W, strain BCK2, stronger effect = lower value 1.05 | locus YFR010W, strain ubp6, stronger effect = lower value 1.01 | locus YGL078C, strain dbp3, stronger effect = lower value 1.02 | locus YGL086W, strain mad1, stronger effect = lower value 1.03 | locus YGL167C, strain pmr1, stronger effect = lower value 1.04 | locus YGL173C, strain kem1, stronger effect = lower value 1.03 | locus YGL227W, strain vid30, stronger effect = lower value 1.02 | locus YGL240W, strain doc1, stronger effect = lower value 1.01 | locus YGL248W, strain PDE1, stronger effect = lower value 1.01 | locus YGL253W, strain hxk2, stronger effect = lower value 1.04 | locus YGR078C, strain PAC10, stronger effect = lower value 1.02 and 0.978 | locus YGR135W, strain pre9, stronger effect = lower value 1.03 | locus YGR229C, strain SMI1, stronger effect = lower value 1.01 | locus YGR252W, strain gcn5, stronger effect = lower value 1.04 | locus YHR013C, strain ard1, stronger effect = lower value 1.06 | locus YHR027C, strain rpn1, stronger effect = lower value 1.04 | locus YHR030C, strain SLT2, stronger effect = lower value 1 and 1.03 | locus YHR079C, strain IRE1 (second series), stronger effect = lower value 1.01 | locus YHR079C, strain IRE1, stronger effect = lower value 1.03 | locus YHR094C, strain hxt1, stronger effect = lower value 1.01 | locus YHR129C, strain ARP1, stronger effect = lower value 1 | locus YHR142W, strain chs7, stronger effect = lower value 1.05 | locus YHR200W, strain rpn10, stronger effect = lower value 1.03 | locus YIL066C, strain RNR3, stronger effect = lower value 1.02 | locus YIL073C, strain SPO22, stronger effect = lower value 1.11 | locus YIL125W, strain kgd1, stronger effect = lower value 1 | locus YIR030C, strain dcg1, stronger effect = lower value 1.01 | locus YJL092W, strain hpr5, stronger effect = lower value 1.02 | locus YJL095W, strain BCK1 (second series), stronger effect = lower value 1.02 | locus YJL095W, strain BCK1, stronger effect = lower value 1.02 and 1.04 | locus YJL115W, strain asf1, stronger effect = lower value 1.03 | locus YJL129C, strain trk1, stronger effect = lower value 1.05 | locus YJL134W, strain LCB3, stronger effect = lower value 1 | locus YJL154C, strain vps35, stronger effect = lower value 1.01 | locus YJL164C, strain tpk1, stronger effect = lower value 1.02 | locus YJL166W, strain qcr8, stronger effect = lower value 1.01 | locus YJL168C, strain set2, stronger effect = lower value 1.02 | locus YJL187C, strain SWE1 (second series), stronger effect = lower value 1.01 | locus YJL187C, strain SWE1, stronger effect = lower value 1.01 | locus YJR043C, strain POL32, stronger effect = lower value 1.01 | locus YJR066W, strain TOR1, stronger effect = lower value 0.98
